Pf growth 96h: P. falciparum growth inhibition at 96 hour, primary screen for plastid delayed-death inhibitors | actives 6.9% (n = 320,000) | P. falciparum luciferase reporter growth, 96 h | AID 504834 | Potency, µM (top dose mostly 28.7 µM), without a hit: top-dose activity change, negative = inhibition, usual class: inhibitors; further: potency means the concentration at half of the fitted maximal effect
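Cell-based qHTS: luciferase-tagged P. falciparum in erythrocytes (2% hematocrit, 0.05% parasitemia final) incubated with compounds for 96 hours, 37 C, 5% CO2; luciferase detection reagent then added and luminescence measured.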
FBPA Giardia inh: Giardia lamblia aldolase inhibition; purified Giardia FBPA; actives 0.71% (n = 290,000); Potency, µM (series often up to 59.6 µM), for inactives: at the top dose activity, negative = inhibition, usual class: inhibitors; A8B2U2; further: potency means the concentration at half of the fitted maximal effect; nearly all actives have a fitted effect of over 55% in size
Target sequence (A8B2U2 whole entry, looked up): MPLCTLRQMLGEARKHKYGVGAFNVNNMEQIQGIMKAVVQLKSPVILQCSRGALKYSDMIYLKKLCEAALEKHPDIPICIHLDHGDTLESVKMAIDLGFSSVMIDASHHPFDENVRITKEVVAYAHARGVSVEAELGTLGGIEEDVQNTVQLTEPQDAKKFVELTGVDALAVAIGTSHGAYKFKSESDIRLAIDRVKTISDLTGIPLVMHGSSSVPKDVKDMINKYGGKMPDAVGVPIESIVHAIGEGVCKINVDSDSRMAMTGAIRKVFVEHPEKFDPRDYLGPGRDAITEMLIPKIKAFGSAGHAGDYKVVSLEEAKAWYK
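40 nM FBPA preincubated 10 min at RT with compound (up to 57.5 uM final), then substrate plus GAPDH/TPI/NAD/arsenate coupling and diaphorase/resazurin added. Fluorescence read after 20 min at RT, 525/598 nm.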
HCMV antiviral: inhibitors of human cytomegalovirus | HFF cells, HCMV-luciferase reporter, 72 h; active compounds read low | activity change, negative = inhibition, % at 57.5 µM | actives 4.5% (n = 410,000); in the data active means activity change below about -60%; inconclusive means no clear call, values can overlap the other calls; inactive means above about -39%
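Luciferase read-out from HCMV-luciferase-infected HFFs (MOI 1 PFU/cell) 72 h post infection at 37C; compounds added after 16 h cell attachment; activity normalized between buffer-only basal and Salinomycin (10uM) inhibitor controls.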
Sm TGR inh: S. mansoni TGR enzyme inhibition; Q962Y6; purified TGR, DTNB reduction, TNB absorbance 405 nm; Potency, µM (top dose mostly 114 µM), inactives show at the top dose activity change, negative = inhibition, hits mostly inhibitors; actives 3% (n = 360,000); AID 485364; further: potency means the concentration at half of the fitted maximal effect; nearly all actives have a fitted effect of over 60% in size
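First, TGR (20 nM dispensed) and NADPH were mixed with compound. Second, a 15 min room-temperature incubation followed. Third, further NADPH and then DTNB were added to start the reaction. Finally, TNB absorbance was monitored kinetically.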
Pf growth 48h: P. falciparum growth inhibition at 48 hours (one generation); Potency, µM (top dose mostly 28.7 µM), for the others: top-dose activity change, negative = inhibition, actives largely listed as inhibitors; P. falciparum luciferase growth in erythrocytes, 48 h; AID 504832; actives 5.9% (n = 310,000); further: potency means the concentration at half of the fitted maximal effect
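Parasite viability was followed by luminescence of a genomically integrated firefly luciferase. Cultures held 0.1% parasitemia at 2% hematocrit (final), incubated under 5% CO2 at 37 C.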
Starred values were filed as active, the others as inactive; [ ] = dose if it differs, or a comment. Hits are enriched below; roughly 14% of the tested compounds scored in any of these assays. Unless noted, the call rests on the fitted dose curve; in most records, active means well fitted curve in the direction sought with a large enough effect; inconclusive means small, poorly fitted or top-dose-only effect, or another doubt; inactive means no such curve, though single readings can be large; an effect the other way counts as inactive or inconclusive. On the % scale 0 is the no-effect control and ±100 the full control effect.

CCC(C)n1c(NC(=O)c2ccccc2)c(C#N)c2nc3ccccc3nc21 (stereo not drawn) was read as Pf growth 96h 2.9µM*, FBPA Giardia inh inconclusive, HCMV antiviral -39, Sm TGR inh -1% and Pf growth 48h 3.7µM*.
Screening Cc1nnc2n(C3CCCCC3)c(=O)c3c4c(sc3n12)CCC4 returned Pf growth 96h 3.3µM*, FBPA Giardia inh -5%, Sm TGR inh -25% and Pf growth 48h -2%.
Screening CC[C@H](CO)Oc1cc(NCc2cccc(N)c2)c2ncn(C(C)C)c2c1 returned HCMV antiviral -21.
Cc1ccccc1NC(=O)CNC(=O)Cc1cccc2ccccc12 was read as Pf growth 96h 30%, HCMV antiviral -22, Sm TGR inh 0% and Pf growth 48h 19%.
COC(=O)[C@@]12CCCN1[C@H](c1ccc(-c3cccc(Cl)c3)cc1)[C@H]1C(=O)N(C)C(=O)[C@H]12 was read as Pf growth 96h 13µM*, HCMV antiviral -28, Sm TGR inh -34% and Pf growth 48h 6.6µM*.
Screening CC(C)(C)c1nn(-c2ccccc2)c2[nH]c(=O)c(CNc3ccc4c(c3)OCCO4)cc12 returned Pf growth 96h inconclusive, FBPA Giardia inh -29%, HCMV antiviral -62* and Sm TGR inh -25%.
Cc1nc2c(-c3ccc(F)cc3)cnn2c(N)c1-c1ccccc1 was read as Pf growth 96h -52%, FBPA Giardia inh 14%, HCMV antiviral -72*, Sm TGR inh 0% and Pf growth 48h 4%[0.00184 µM].
For CC1CCCCC12NC(=O)N(CC(=O)Nc1ccc(N3CCOCC3)cc1)C2=O (stereo not drawn) the results were Pf growth 96h 40%, FBPA Giardia inh -4%, HCMV antiviral 17, Sm TGR inh 3% and Pf growth 48h 12%.
Cc1ccc(N2C(=O)[C@@H]3C(C(=O)CCN4C(=O)c5ccccc5C4=O)=NN[C@@H]3C2=O)cc1 was read as Pf growth 96h 34%, FBPA Giardia inh 1%, HCMV antiviral -8, Sm TGR inh -21% and Pf growth 48h 13%.
`Cc1ccc(C)n1C1C(=O)N(Cc2ccc(C(F)(F)F)cc2)c2c(F)cccc21` (stereo not drawn) gave HCMV antiviral -35.
For Cc1cc(C)n(-c2nc(N(c3ccccc3)c3ccccc3)nc(-n3nc(C)cc3C)n2)n1 the results were Pf growth 96h inconclusive, FBPA Giardia inh 4%, Sm TGR inh 1% and Pf growth 48h 2.6µM*.
O=C1C(=Cc2cccs2)Oc2ccccc21 was read as HCMV antiviral -69*.
`CC(C)CC(C(=O)NC1CCCCC1)N(Cc1ccccc1)C(=O)c1snc(C(N)=O)c1N` (stereo not drawn) gave Pf growth 96h inconclusive, FBPA Giardia inh 10%, HCMV antiviral 9, Sm TGR inh 10% and Pf growth 48h inconclusive.
`CC1=NN(c2ccccc2)C(=O)C1=Cc1ccccc1` gave HCMV antiviral -12.
For Cc1cc(Nc2c(C)n(C)n(-c3ccccc3)c2=O)n2c(nc3cc(F)c(F)cc32)c1C#N the results were Pf growth 96h 1%, FBPA Giardia inh -23%, Sm TGR inh 8.9µM* and Pf growth 48h 4%.
For CCOC(=O)C1=C(C)NC(SCC(N)=O)=C(C#N)C1c1cccs1 (stereo not drawn) the results were Pf growth 96h -11%, FBPA Giardia inh 5%, HCMV antiviral 7, Sm TGR inh -8% and Pf growth 48h inconclusive.
Screening CCOc1ccccc1CNC(=O)c1cc2cc(S(=O)(=O)N3CCCCC3)ccc2n1C returned HCMV antiviral 31 and Sm TGR inh -1%.
`CCCc1cc(=O)[nH]c(SCC(=O)NC2(C#N)CCCCC2)n1` gave Pf growth 96h -20%, HCMV antiviral 48, Sm TGR inh 1% and Pf growth 48h -23%.
For Cc1ccc(NC(=O)C2CCN(c3ncnc4c3nc3n4CCCCC3)CC2)cc1Cl the results were Pf growth 96h 29%, FBPA Giardia inh -20%, HCMV antiviral -14, Sm TGR inh -14% and Pf growth 48h -42%.
O=C(CC1(O)C(=O)Nc2ccccc21)c1ccc(-n2cccc2)cc1 (stereo not drawn) was read as Pf growth 96h inconclusive, FBPA Giardia inh 2%, HCMV antiviral 39, Sm TGR inh 50µM* and Pf growth 48h -16%.
For Cc1ccc(C)c(C2(O)CC(C)N(C)CC2C)c1 (stereo not drawn) the results were Pf growth 96h 6.6µM*, FBPA Giardia inh 9%, HCMV antiviral -37, Sm TGR inh 11% and Pf growth 48h -2%.
`CNCCCC1c2ccccc2C=Cc2ccccc21` gave Pf growth 96h 12µM*, FBPA Giardia inh -4%, HCMV antiviral -6, Sm TGR inh 1% and Pf growth 48h inconclusive.
For Cc1c(CCO)c(=O)[nH]n1C(=O)c1ccc(F)cc1 the results were Pf growth 96h 1%, FBPA Giardia inh 5%, HCMV antiviral inconclusive, Sm TGR inh 4% and Pf growth 48h -7%.
`CCOC(=O)N1CCN(C(=O)c2cnn3c(C(F)F)cc(-c4ccc(C)cc4)nc23)CC1` gave Pf growth 96h 31%, FBPA Giardia inh 4%, HCMV antiviral 30, Sm TGR inh 3% and Pf growth 48h -4%.
Screening O=C1CC(c2ccco2)CC(O)=C1C=NCCN1CCNCC1 (stereo not drawn) returned Pf growth 96h -10%, FBPA Giardia inh -15%, HCMV antiviral 65, Sm TGR inh 40µM* and Pf growth 48h -4%.
Screening COc1cc(S(=O)(=O)N2CCCCC2)ccc1NC(=O)c1ccccc1Cl returned Pf growth 96h -4%, FBPA Giardia inh 0%, HCMV antiviral -18, Sm TGR inh -5% and Pf growth 48h 9.3µM*.
O=C(CN1C(=O)c2ccc([N+](=O)[O-])cc2C1=O)NCc1ccc(C(=O)O)cc1 was read as Pf growth 96h 14%, FBPA Giardia inh -1%, HCMV antiviral 2, Sm TGR inh -16% and Pf growth 48h 1%.
Screening CCOC(=O)CSc1nnc(Cn2c(=O)sc3ccccc32)n1-c1ccccc1C returned Pf growth 96h 15µM*, FBPA Giardia inh -9%, HCMV antiviral 6, Sm TGR inh 0% and Pf growth 48h 4%.
For CCc1cc(C(=O)NCC(c2ccco2)N2CCCCC2)sc1C (stereo not drawn) the results were Pf growth 96h 5.9µM*, HCMV antiviral inconclusive, Sm TGR inh -22% and Pf growth 48h 9.3µM*.
`FC(F)(F)c1cccc(NC(=S)NCc2ccc(Cl)cc2)c1` gave Pf growth 96h -18%[5.75 µM], FBPA Giardia inh -5%, HCMV antiviral -90*, Sm TGR inh -1% and Pf growth 48h inconclusive.
For CCOC(=O)c1ccc(N2C(=O)c3n[nH]c(-c4cccs4)c3C2c2cccc(O)c2)cc1 (stereo not drawn) the results were HCMV antiviral -3 and Sm TGR inh 3%.
CC1=CC(C)(C)Nc2ccc(OC(=O)CN3C(=O)c4cccc5cccc(c45)C3=O)cc21 was read as Pf growth 96h inconclusive, FBPA Giardia inh inconclusive, HCMV antiviral -78*, Sm TGR inh inconclusive and Pf growth 48h 7.4µM*.
Screening COc1cccc(/C=N/NC(=O)c2ccc(CN3c4cccc5cccc(c45)S3(=O)=O)cc2)c1 returned Pf growth 96h 10µM*, FBPA Giardia inh -4%, HCMV antiviral inconclusive, Sm TGR inh 6% and Pf growth 48h -16%.

High-throughput results from PubChem.
